# Data as given in PubChem BioAssay AID504500 (NMMLSC, 2011).
# Measured potencies and affinities stand elsewhere. Calls of active or inactive are those of the source.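 How the source made its calls: active means compounds whose curve fit is tight, with span above 25% and half-effect concentration below 10 µM; inactive means the rest.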
# Biological target: Beta-adrenergic receptor kinase 1 (Homo sapiens) (UniProt P25098)
# Assay: aptamer displacement from bead-bound GRK2 – biochemical, cherry pick 1, bead flow cytometry, dose response (AID 504500)
# Sequence of Beta-adrenergic receptor kinase 1 (Homo sapiens) (P25098 whole entry, looked up): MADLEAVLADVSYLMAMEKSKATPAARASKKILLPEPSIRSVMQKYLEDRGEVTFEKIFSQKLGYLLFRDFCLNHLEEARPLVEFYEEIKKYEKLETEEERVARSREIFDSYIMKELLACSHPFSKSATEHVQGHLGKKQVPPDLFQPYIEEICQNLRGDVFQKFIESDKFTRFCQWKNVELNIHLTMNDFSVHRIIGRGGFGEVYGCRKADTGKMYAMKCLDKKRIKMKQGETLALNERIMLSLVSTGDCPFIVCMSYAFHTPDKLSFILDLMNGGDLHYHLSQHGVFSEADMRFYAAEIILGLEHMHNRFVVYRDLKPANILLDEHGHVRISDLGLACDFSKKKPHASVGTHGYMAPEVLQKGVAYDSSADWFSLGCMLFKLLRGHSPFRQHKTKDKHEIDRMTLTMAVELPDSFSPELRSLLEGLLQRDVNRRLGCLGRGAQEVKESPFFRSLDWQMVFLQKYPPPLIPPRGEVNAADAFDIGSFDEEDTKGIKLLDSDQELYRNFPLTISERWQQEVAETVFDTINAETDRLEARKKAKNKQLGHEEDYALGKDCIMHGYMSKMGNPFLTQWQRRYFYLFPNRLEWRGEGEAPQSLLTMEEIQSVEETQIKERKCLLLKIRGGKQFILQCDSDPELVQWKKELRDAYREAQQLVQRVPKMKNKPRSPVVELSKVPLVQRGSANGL
row,Structure (SMILES),outcome
1,CCN1/C(=C/c2ccc3ccc(C)cc3[n+]2CC)Sc2ccccc21,inactive
2,COc1cc(/C=C2\CCc3c2nc2ccccc2c3C(=O)O)cc(OC)c1OC,inactive
3,CCNc1nc(NCC)n2c(SCC(=O)Nc3ccc(C)c(C)c3)nnc2n1,inactive
4,Cc1ccc(CCNC(=O)CCS(=O)(=O)c2ccc(Br)cc2)cc1,inactive
5,COC(=O)c1ccc(NC(=O)CCS(=O)(=O)c2ccc(Br)cc2)cc1,inactive
6,O=C(CCS(=O)(=O)c1ccc(Br)s1)N1CCc2ccccc21,inactive
7,Cn1c(=O)c(C(=O)NNC(=O)c2cccc(Cl)c2)c(O)c2ccccc21,inactive
8,CNC(=O)c1[nH]cnc1C(=O)Nc1ccc(F)cc1,inactive
9,Cc1ccc(S(=O)(=O)Cc2ccc(C(=O)O)o2)cc1,inactive
10,Cc1cc2ccccc2n1CCNC(=O)c1ccccc1,inactive
11,O=C(CC1SC(N2CCCCC2)=NC1=O)Nc1cccc(C(=O)NCc2ccc(F)cc2)c1 (stereo unspecified),inactive
12,CN(C)c1cccc(C(=O)OCc2cc(=O)oc3cc(O)ccc23)c1,inactive
13,O=C(CCS(=O)(=O)c1ccc(Br)cc1)NCCc1ccc(Cl)cc1,inactive
14,COCCNC(=O)C/C(C)=N/NC(=O)C(=O)NC1CCCCC1,inactive
15,CC(=O)N1CCCc2cc(S(=O)(=O)CCC(=O)N3CCN(c4cccc(C)c4)C(C)C3)ccc21 (stereo unspecified),inactive
16,CC1CCN(C(=O)c2[nH]cnc2C(=O)Nc2cccc(Cl)c2)CC1,inactive

row,Structure (SMILES),outcome
1,COc1ccc(NC(=O)CCS(=O)(=O)c2ccc(Br)s2)cc1,inactive
2,O=C(CCS(=O)(=O)c1ccc(Br)cc1)NCc1cccs1,inactive
3,O=C(O)C1C2C=CC(CC2)C1C(=O)O (stereo unspecified),inactive
4,O=C(CN1CCc2ccccc21)NC(=O)NCc1ccccc1,inactive
5,O=P(c1ccccc1)(c1ccccc1)c1cc(S(=O)(=O)O)ccc1O,inactive
6,COc1ccccc1CNS(=O)(=O)c1ccc2[nH]cc(C(=O)O)c(=O)c2c1,inactive
7,CCN1/C(=C\c2ccc3ccccc3[n+]2CC)Sc2cc(C)ccc21,inactive
8,C=C(C)C(=O)Nc1cccc(C2=NOC3(C2)C[C@@H](C(N)=O)N(C(=O)/C=C/C=C/C)C3)c1 (stereo partly specified),inactive
9,O=C(Nc1cccc(-c2ccc(N3CCOCC3)nn2)c1)c1ccccc1,inactive
10,O=C(/C=C/c1ccco1)OCC(=O)N1CCCCC1,inactive
11,Cc1cccc(N2CCN(C(=O)CCS(=O)(=O)c3ccc(Br)cc3)CC2C)c1 (stereo unspecified),inactive
12,C=C(C)C(=O)Nc1cccc(C2=NOC3(C2)C[C@@H](C(N)=O)N(C(=O)/C=C/CC)C3)c1 (stereo partly specified),inactive
13,Cc1ccc(OCC(=O)c2c(N)n(C)c(=O)n(C)c2=O)c([N+](=O)[O-])n1,inactive
14,C=C(C)C(=O)Nc1cccc(C2=NOC3(C2)C[C@@H](C(N)=O)N(C(=O)C(=C)C)C3)c1 (stereo partly specified),inactive
15,CC(=O)N1CCN(Cc2nc3cc(Cl)ccc3c(=O)[nH]2)CC1,inactive
